The values that follow come from PubChem BioAssay (Tox21).

Records with an inconclusive call do not appear. Calls of active or inactive are those of the source. Unless noted, calls follow the shape of the full dose curve.

Experiment [1] is described as follows: Nuclear factor erythroid 2-related factor 2/antioxidant responsive element (Nrf2/ARE) small molecule agonists: qHTS cell viability counter screen in human keratinocytes (AID 1919968; active = well fitted curve in the direction sought with a large enough effect in the repeat runs; an effect the other way counts as inactive or inconclusive; also: nearly all actives have a fitted effect of over 55% in size). The method, boiled down:
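Fluorescence read-out from CellTiter-Fluor after 1 h at 37 C. Wells held HaCaT-derived ARE-luciferase reporter cells (1,500/well) treated 23 h with DMSO-dissolved compounds. Run in the same wells as the luciferase agonist read.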
A general note: In qHTS, concentration-response curves come from the screen itself.

The nature of experiment [2]: Nuclear factor erythroid 2-related factor 2/antioxidant responsive element (Nrf2/ARE) small molecule agonists: luciferase reporter gene qHTS assay in human keratinocytes (AID 1919969). Also: nearly all actives have a fitted effect of over 35% in size. In general terms: In a reporter assay the amount or activity of a reporter protein is the signal.
The target in experiment [3] is Gonadotropin-releasing hormone receptor (Homo sapiens) (UniProt P30968). Description: Human gonadotropin-releasing hormone receptor (GnRHR) small molecule agonists, calcium flux assay in GnRHR-HEK293 cells (AID 1920063). Also: nearly all actives have a fitted effect of over 35% in size. In outline: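 Calcium-dye fluorescence, Ex/Em=480/540, recorded every 1 sec over 3 min after compound addition to GnRHR-HEK293 cells. Cells had been seeded 18 hours earlier and dye-loaded for 1 hour at 37 C. Fifteen concentrations, triplicates.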
(In general: Calcium flux is commonly read through the fluorescence of an indicator in the cells.)

Experiment [4] addresses KiSS-1 receptor (Homo sapiens) (UniProt Q969F8). Description: Human kisspeptin (KISS1R) small molecule agonists, calcium flux assay in KISS1R-HEK293 cells (AID 1920064; active = well fitted curve in the direction sought with a large enough effect in the repeat runs; an effect the other way counts as inactive or inconclusive). The method, boiled down: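 Calcium flux read-out: kinetic fluorescence at Ex/Em=480/540, 1 s intervals over 3 min, after pin-tool compound addition to dye-loaded KISS1R-HEK293 cells. Fifteen concentrations, triplicates.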

Experiment [5] is described as follows: p53 small molecule agonists, cell-based qHTS assay with human liver microsomes (AID 1963577).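 Also: p53 response element beta-lactamase reporter cells with liver microsomes plus NADPH.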 In outline: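 HLM-supplemented p53RE-bla reporter assay: 16 h compound exposure at 37 C, microsomes and NADPH each 0.5 mg/mL final, read by fluorescence intensity.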
Experiment [6] is described as follows: p53 small molecule agonists, cell-based qHTS assay with rat liver microsomes (AID 1963578). In outline: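 Quantitative HTS of the Tox21 10K library: p53RE-bla cells, rat liver microsomes plus NADPH at 0.5 mg/mL final each, 16 h at 37 C, beta-lactamase fluorescence detection.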
Experiment [7] in a line: p53 small molecule agonists, cell-based qHTS assay with rat liver microsomes: qHTS cell viability counter screen (AID 1963580). Also: nearly all actives have a fitted effect of over 45% in size. The method, boiled down: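 Rat liver microsome (0.5 mg/mL final) and NADPH (0.5 mg/mL final) co-incubation with compounds for 16 h at 37 C on HCT-116 p53RE-bla cells; cytotoxicity taken from intracellular ATP luminescence.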
Experiment [8] can be described thus: p53 small molecule agonists, cell-based qHTS assay (AID 1963582; active = well fitted activation curve with a large enough effect in the signal ratio in the repeat runs, not every such curve was filed as active; the % refers to the signal ratio). In outline: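 Fluorescence intensity read-out of a beta-lactamase reporter under a p53 response element. Cells were exposed to DMSO-dissolved compounds for 16 h at 37 C, then developed with FRET substrate for 2 h at RT.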
Experiment [9] concerns the target 5-hydroxytryptamine receptor 2A (Homo sapiens) (UniProt P28223). Description: 5-hydroxytryptamine receptor 2A (HTR2A) small molecule antagonists, cell-based qHTS assay (AID 1963586). Also: nearly all actives have a fitted effect of over 45% in size. In outline: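 CHO cells stably expressing human HTR2A were plated for 18 h at 37 C, then loaded with calcium dye for 1 h. Compounds were preincubated 5 min at room temperature before DOI (4 nM solution) was added. Kinetic fluorescence was read for 3 min.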

For experiment [10] the target is unchanged. Description: 5-hydroxytryptamine receptor 2A (HTR2A) small molecule agonists, cell-based qHTS assay (AID 1963587). Also: nearly all actives have a fitted effect of over 30% in size. In outline:
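Kinetic calcium-flux fluorescence (2 min, 1 sec intervals) after compound addition in agonist mode. HTR2A-CHO cells were cultured 18 h, then dye-loaded 1 h at 37 C.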

The target of experiment [11] is Muscarinic acetylcholine receptor M1 (Homo sapiens) (UniProt P11229). Description: Cholinergic receptor muscarinic 1 (CHRM1) small molecule agonists, cell-based qHTS assay (AID 1963589). Also: nearly all actives have a fitted effect of over 35% in size. The method, boiled down:
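Calcium flux read-out: kinetic fluorescence at 1 sec intervals after pin-tool compound addition to dye-loaded CHRM1-CHO cells (human M1). Agonist mode; 15 concentrations tested in triplicate independent runs.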

A short description of experiment [12]: cAMP Responsive Elements (CRE) small molecule agonists, cell-based qHTS assay (AID 1963590). In outline: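 Beta-lactamase reporter readout: LiveBLAzer B/G FRET substrate, 2 h at room temperature, added after 3 h compound treatment of CRE-bla HEK 293T cells at 37 C/5% CO2.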
The nature of experiment [13]: cAMP Responsive Elements (CRE) small molecule antagonists, cell-based qHTS assay (AID 1963591; active = well fitted inhibition curve with a large enough effect in the signal ratio in the repeat runs, not every such curve was filed as active; the % refers to the signal ratio). In outline: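 HEK293T CRE-bla; 18 h preincubation; compound pin-transfer; NKH477 0.25 uM final, 3 h, 37 C; LiveBLAzer FRET substrate 2 h RT.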
In experiment [14] the target is Beta-2 adrenergic receptor (Homo sapiens) (UniProt P07550). Description: Adrenergic beta2 receptor (ADRB2) small molecule antagonists, cell-based qHTS assay (AID 1963592). Also: series mostly up to about 92 µM; nearly all actives have a fitted effect of over 50% in size. The method, boiled down: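 Assay format: CHO-ADRB2 cells, 18-20hr seeding at 37C/5% CO2, then compound plus 1nM isoproterenol agonist mix for 0.5hr RT. Homogeneous time-resolved fluorescence cAMP detection after 1hr, expressed as 665/615 nm ratio.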

The target in experiment [15] is D(2) dopamine receptor (Homo sapiens) (UniProt P14416). Description: Dopamine D2 receptor (DRD2) small molecule agonists, cell-based qHTS assay (AID 1963594). Also: nearly all actives have a fitted effect of over 35% in size. In outline:
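cAMP accumulation in DRD2-HEK293 cells measured by HTRF after 1 h detection; compounds added 10 min before NKH477 (200nM […]) forskolin-analogue stimulation, 30 min at room temperature, with Ro20-1724 present at 0.1 mM final.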

Experiment [16] has the same target. Description: Dopamine D2 receptor (DRD2) small molecule antagonists, cell-based qHTS assay (AID 1963595; active = well fitted inhibition curve with a large enough effect in the signal ratio in the repeat runs, with a control signal flat; the % refers to the signal ratio). In outline:
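DRD2-HEK293; 0.1 mM Ro20-1724; cpd 10 min RT; NKH477 200 nM + quinpirole 12 nM, 30 min RT; HTRF cAMP (cAMP-d2/anti-cAMP cryptate), 665/620 nm ratio after 1 h.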

Experiment [17] is described as follows: G protein-coupled receptor (GPCR) small molecule agonists, calcium flux assay: HEK293 wild type cell line counter screen (AID 1920065). The method, boiled down:
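Agonist mode; 18 h seeding at 37 C, 1 h dye load at 37 C; compounds pinned from DMSO, ATP as positive control; kinetic fluorescence 480/540 nm, 3 min, 1 s reads; 15 concentrations, triplicate.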

Experiment [18] is described as follows: p53 small molecule agonists, cell-based qHTS assay with human liver microsomes: qHTS cell viability counter screen (AID 1963579). Also: nearly all actives have a fitted effect of over 45% in size. The method, boiled down: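 Viability of p53RE-bla cells is measured as CellTiter-Glo luminescence following a 16 h, 37 C incubation with compound, liver microsomes from human donors and NADPH.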
A short description of experiment [19]: p53 small molecule agonists, cell-based qHTS assay: qHTS cell viability counter screen (AID 1963581). Also: nearly all actives have a fitted effect of over 45% in size. The method, boiled down: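 Cytotoxicity read-out: ATP-based luminescence (CellTiter-Glo, 30 min RT) measured in the same wells as the p53 reporter assay, HCT-116 p53RE-bla cells, 16 h compound exposure at 37 C.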
In experiment [20] the target is Muscarinic acetylcholine receptor M1 (Homo sapiens) (UniProt P11229). Description: Cholinergic receptor muscarinic 1 (CHRM1) small molecule antagonists, cell-based qHTS assay (AID 1963588). Also: nearly all actives have a fitted effect of over 40% in size. Also: potency is read from the fitted curve at half-maximal effect. In outline: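 Compounds were tested at 15 concentrations in three independent runs. Dye-loaded CHRM1-CHO cells were exposed 5 min at room temperature before stimulation by acetylcholine added at 50nM. Intracellular calcium was read kinetically on FDSS for 3 min.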
Sequence of Muscarinic acetylcholine receptor M1 (Homo sapiens) (P11229 whole entry, looked up): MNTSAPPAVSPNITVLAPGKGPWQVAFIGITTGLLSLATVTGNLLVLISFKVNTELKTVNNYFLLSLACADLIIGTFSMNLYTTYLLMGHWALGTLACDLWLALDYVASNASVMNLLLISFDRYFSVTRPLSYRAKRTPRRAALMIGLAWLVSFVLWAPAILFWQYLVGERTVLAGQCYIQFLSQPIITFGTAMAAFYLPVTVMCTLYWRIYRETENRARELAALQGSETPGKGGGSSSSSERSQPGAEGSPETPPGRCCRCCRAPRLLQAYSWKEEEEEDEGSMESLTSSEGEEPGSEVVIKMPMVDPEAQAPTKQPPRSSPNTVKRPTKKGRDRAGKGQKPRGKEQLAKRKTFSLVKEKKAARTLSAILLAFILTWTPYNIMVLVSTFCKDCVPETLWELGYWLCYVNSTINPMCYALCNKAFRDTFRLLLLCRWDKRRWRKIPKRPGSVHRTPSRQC

Sequence of Beta-2 adrenergic receptor (Homo sapiens) (P07550 whole entry, looked up): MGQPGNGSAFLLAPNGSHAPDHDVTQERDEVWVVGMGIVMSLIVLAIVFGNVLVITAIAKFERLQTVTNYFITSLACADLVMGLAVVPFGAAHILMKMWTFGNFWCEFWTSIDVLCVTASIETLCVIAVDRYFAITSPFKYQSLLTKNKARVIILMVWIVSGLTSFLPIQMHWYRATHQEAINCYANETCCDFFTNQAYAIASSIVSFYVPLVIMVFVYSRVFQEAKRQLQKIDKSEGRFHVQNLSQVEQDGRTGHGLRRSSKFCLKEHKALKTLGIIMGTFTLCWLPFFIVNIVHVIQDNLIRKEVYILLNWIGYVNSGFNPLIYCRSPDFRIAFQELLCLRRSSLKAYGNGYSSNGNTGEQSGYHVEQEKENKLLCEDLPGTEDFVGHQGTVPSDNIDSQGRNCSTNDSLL
Sequence of D(2) dopamine receptor (Homo sapiens) (P14416 whole entry, looked up): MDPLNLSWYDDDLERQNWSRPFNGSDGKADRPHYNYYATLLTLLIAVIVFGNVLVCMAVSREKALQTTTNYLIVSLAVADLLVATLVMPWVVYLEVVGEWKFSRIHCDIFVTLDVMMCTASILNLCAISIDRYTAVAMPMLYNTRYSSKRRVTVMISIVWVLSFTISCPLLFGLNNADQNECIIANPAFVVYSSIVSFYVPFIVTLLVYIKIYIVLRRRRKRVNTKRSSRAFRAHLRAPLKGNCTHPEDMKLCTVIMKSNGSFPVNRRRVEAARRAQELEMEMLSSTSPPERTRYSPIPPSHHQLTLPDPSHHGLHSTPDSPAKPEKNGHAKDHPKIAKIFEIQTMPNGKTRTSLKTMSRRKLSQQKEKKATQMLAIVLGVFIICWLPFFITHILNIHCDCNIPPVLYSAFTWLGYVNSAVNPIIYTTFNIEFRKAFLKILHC
Sequence of Gonadotropin-releasing hormone receptor (Homo sapiens) (P30968 whole entry, looked up): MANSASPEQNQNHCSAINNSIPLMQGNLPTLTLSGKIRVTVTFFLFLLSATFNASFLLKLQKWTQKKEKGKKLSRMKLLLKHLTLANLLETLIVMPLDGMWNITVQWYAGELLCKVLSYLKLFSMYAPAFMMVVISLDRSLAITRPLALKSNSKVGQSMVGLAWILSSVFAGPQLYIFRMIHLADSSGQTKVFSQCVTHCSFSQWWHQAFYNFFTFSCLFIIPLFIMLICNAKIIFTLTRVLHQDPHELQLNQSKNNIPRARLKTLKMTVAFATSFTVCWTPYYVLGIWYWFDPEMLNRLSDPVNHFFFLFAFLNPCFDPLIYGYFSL
Sequence of KiSS-1 receptor (Homo sapiens) (Q969F8 whole entry, looked up): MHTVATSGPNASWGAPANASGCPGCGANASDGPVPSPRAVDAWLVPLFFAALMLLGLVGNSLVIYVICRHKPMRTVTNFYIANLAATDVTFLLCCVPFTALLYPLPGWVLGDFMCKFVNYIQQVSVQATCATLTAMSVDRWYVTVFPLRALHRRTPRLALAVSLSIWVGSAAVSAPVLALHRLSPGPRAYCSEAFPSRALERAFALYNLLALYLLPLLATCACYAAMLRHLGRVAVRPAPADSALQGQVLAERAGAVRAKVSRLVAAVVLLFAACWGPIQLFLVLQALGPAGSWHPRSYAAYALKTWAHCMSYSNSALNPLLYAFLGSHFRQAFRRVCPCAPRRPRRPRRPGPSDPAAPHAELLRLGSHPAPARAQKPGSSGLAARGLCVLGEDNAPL
Sequence of 5-hydroxytryptamine receptor 2A (Homo sapiens) (P28223 whole entry, looked up): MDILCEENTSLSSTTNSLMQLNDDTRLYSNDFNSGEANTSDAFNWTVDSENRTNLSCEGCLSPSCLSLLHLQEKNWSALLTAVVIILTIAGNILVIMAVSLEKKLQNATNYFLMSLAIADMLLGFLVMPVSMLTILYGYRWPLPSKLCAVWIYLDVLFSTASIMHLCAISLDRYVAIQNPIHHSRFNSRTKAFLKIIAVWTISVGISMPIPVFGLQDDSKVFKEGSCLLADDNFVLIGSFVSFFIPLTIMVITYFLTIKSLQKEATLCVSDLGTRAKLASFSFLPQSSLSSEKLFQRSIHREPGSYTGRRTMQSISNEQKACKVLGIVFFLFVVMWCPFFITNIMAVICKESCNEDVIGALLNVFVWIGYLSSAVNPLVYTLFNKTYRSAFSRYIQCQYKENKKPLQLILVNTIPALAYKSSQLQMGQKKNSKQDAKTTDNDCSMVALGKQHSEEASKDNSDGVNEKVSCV

For the compound `COc1ccc(CN(CCN(C)C)c2ncccn2)cc1`, the Potency entry in experiment [1], in [2], in [3], in experiment [5], in experiment [6] and in experiment [7] was “inactive” throughout. Besides, the Potency result in experiment [8], in experiment [9], in experiment [10], in experiment [11], in experiment [12] and in experiment [13] was “inactive” throughout. Moreover, the Potency entry in experiment [14], in [15] and in experiment [16] was “inactive” throughout. Further, in experiment [4], the result was inactive.

Regarding `O=C(O)CNC(=O)c1ccc([N+](=O)[O-])cc1`, the Potency result in [1], in experiment [2], in experiment [3], in experiment [5], in [6] and in [18] was “inactive” in each case. Moreover, the Potency entry in experiment [7], in experiment [19], in experiment [8], in [9], in experiment [10] and in experiment [20] was “inactive” in each case. Besides, the Potency result in experiment [11], in experiment [12], in experiment [13], in experiment [14], in experiment [15] and in experiment [16] was “inactive” throughout. Besides, the outcome in experiment [17] was inactive.

On to `NCCOCCOCCN`, for which the Potency entry in experiment [1], in experiment [2], in experiment [3], in experiment [6], in experiment [18] and in [7] was “inactive” each time. Further, the Potency result in experiment [19], in experiment [8], in experiment [9], in experiment [10], in [11] and in experiment [12] was “inactive” each time. Moreover, the Potency entry in [13], in [14] and in experiment [16] was “inactive” throughout. Besides, the result in experiment [4] was inactive.

As to `COc1ccc(OC)c(OC)c1`, the Potency entry in [1], in experiment [2], in experiment [3], in [5], in experiment [6] and in [18] was “inactive” throughout. Also, the Potency result in experiment [7], in experiment [19], in experiment [8], in [9], in experiment [10] and in [20] was “inactive” each time. In addition, the Potency entry in experiment [11], in experiment [12], in experiment [13], in [14], in experiment [15] and in [16] was “inactive” in each case. Also, the outcome in [17] was inactive.

As to `CCCCCCC(CO)CCCC` (stereo not drawn), the Potency entry in experiment [1], in [2], in experiment [3], in experiment [6], in [18] and in experiment [8] was “inactive” each time. Moreover, the Potency entry in experiment [9], in [10], in experiment [20], in experiment [11], in experiment [12] and in [14] was “inactive” each time. Also, the Potency result in experiment [15] and in experiment [16] was “inactive” in each case. In addition, in [4], the outcome was inactive.

Consider `COc1cc2nc(Cl)nc(N)c2cc1OC`, for which the Potency result in experiment [1], in [2], in experiment [3], in [5], in experiment [6] and in experiment [18] was “inactive” each time. Besides, the Potency result in [7], in experiment [19], in experiment [8], in experiment [9], in experiment [10] and in experiment [20] was “inactive” each time. The Potency result in experiment [11], in experiment [13], in [14] and in [16] was “inactive” throughout. In experiment [17], the result was inactive.

As for `CN(CCOc1ccc(NS(C)(=O)=O)cc1)CCc1ccc(NS(C)(=O)=O)cc1`, the Potency entry in experiment [1], in experiment [2], in experiment [3], in experiment [5], in experiment [6] and in experiment [7] was “inactive” throughout. Moreover, the Potency entry in experiment [9], in experiment [10], in experiment [11], in experiment [12], in experiment [13] and in [14] was “inactive” throughout. Moreover, the Potency entry in experiment [15] and in experiment [16] was “inactive” in each case. Besides, the result in [4] was inactive. Further, in [20], the Potency is 8.18 µM (active).
